Bioassay records from PubChem.
HepG2 viability: HepG2 cytotoxicity, counter-screen for TGF-b inhibitors; hit rate 0.76% among 410,000; HepG2 CAGA-GFP viability, ATP luminescence, 18 h; AID 588856; Potency, µM (highest dose often 46.1 µM), without a hit: at the highest dose activity change, negative = cytotoxicity, hits mostly cytotoxic
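CellTiter-Glo luminescence gave cytotoxicity after 18 hours at 37 degrees C. The cells were HepG2 CAGA-GFP in 1% FBS DMEM, stimulated with 500 pg/mL TGF-beta after compound addition. %Activity was normalised to no-cell wells (complete cell-killing) and DMSO (no toxicity), and curves were fitted and classified.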
ATXN viability: reduces viability in counter-screen for ATXN expression inhibitors. S2 cells (HEK-293 line with an ATXN2-luciferase reporter) viability, CellTiter-Fluor protease fluorescence, 24 h. Potency, µM (top dose mostly 56.7 µM), actives largely listed as cytotoxic. hit rate 0.49% among 400,000. AID 651635; further: nearly all actives have a fitted effect of over 40% in size
TGFb SMAD3 inh: inhibitors of TGF-b signaling. Potency, µM (top dose mostly 46.1 µM), for the others: at the top dose activity, negative = inhibition, most hits filed as inhibitors. HepG2 CAGA-GFP TGF-b/SMAD3 reporter, GFP fluorescence, 18 h; TGF-beta stimulated, 500 pg/mL final. hit rate 1.2% among 410,000. AID 588855; further: on the % scale 0 is the no-effect control and ±100 the full control effect; nearly all actives have a fitted effect of over 65% in size
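Per well, imaged GFP fluorescence of HEPG2 CAGA-GFP cells gives the signal; cells get compound, then TGF-beta (500 pg/mL final), 18 h at 37 degrees C; %Activity versus -TGF-beta and +DMSO controls.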
ATXN2 expr inh: reduces ATXN2 reporter expression in HEK-293 cells; Potency, µM (top dose mostly 57 µM), without a hit: top-dose activity change, negative = inhibition, hits mostly inhibitors; HEK-293 ATXN2-luciferase reporter, luminescence, 24 h; hit rate 0.72% among 360,000; further: on the % scale 0 is the no-effect control and ±100 the full control effect; nearly all actives have a fitted effect of over 55% in size
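ATXN2-luciferase reporter cells (luciferase flanked by upstream and downstream ATXN2 gene portions) were treated 24 h at 37 °C with compounds at up to 57 uM. SteadyGlo luminescence gave expression; GF-AFC fluorescence gave viability.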
RORg inh: inhibitors of mouse ROR gamma transcriptional activity. Drosophila S2 Gal4-RORgamma UAS-luciferase reporter, 20 h. Potency, µM (highest dose often 53.6 µM), inactives show at the highest dose activity change, negative = inhibition, actives largely listed as inhibitors. hit rate 5.4% among 310,000; further: on the % scale 0 is the no-effect control and ±100 the full control effect; nearly all actives have a fitted effect of over 60% in size
Target sequence (P51450 whole entry, looked up, the tested form may be a part): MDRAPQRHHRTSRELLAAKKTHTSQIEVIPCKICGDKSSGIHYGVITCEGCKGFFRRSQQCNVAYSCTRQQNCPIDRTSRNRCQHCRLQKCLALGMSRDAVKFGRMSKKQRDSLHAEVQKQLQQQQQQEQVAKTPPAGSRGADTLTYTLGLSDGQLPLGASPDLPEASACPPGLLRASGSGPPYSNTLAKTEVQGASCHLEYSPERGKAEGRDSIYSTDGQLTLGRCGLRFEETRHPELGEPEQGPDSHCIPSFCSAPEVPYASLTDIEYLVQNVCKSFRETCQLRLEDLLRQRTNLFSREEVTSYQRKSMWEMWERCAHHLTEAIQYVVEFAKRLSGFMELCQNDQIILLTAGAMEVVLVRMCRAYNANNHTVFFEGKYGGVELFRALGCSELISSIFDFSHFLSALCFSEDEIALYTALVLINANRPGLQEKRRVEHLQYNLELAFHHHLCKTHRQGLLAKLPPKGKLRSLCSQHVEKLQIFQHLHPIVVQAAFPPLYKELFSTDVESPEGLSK
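Drosophila Schneider cells stably carrying a metallothionein-driven Gal4 DBD–ROR gamma fusion and a UAS-Photinus luciferase reporter were exposed to compound for 1 hr, then induced with copper sulfate (700 uM final) for 20 hr at ambient temperature before luminescence reading.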
VP16 counter: counter-screen for ROR gamma inhibitors: Gal4-VP16 reporter; hit rate 3.5% among 310,000; Drosophila S2 Gal4-VP16 UAS-luciferase, luminescence, 20 h; Potency, µM (titrated, usually from 53.6 µM), for the others: at the highest dose activity, negative = inhibition, most hits filed as inhibitors;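 further: Gal4-VP16 expression switched on by copper sulfate through the metallothionein promoter; on the % scale 0 is the no-effect control and ±100 the full control effect; nearly all actives have a fitted effect of over 50% in size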
Active calls of the source: *; i = inactive; ? = inconclusive; / = no result given; [ ] = dose if it differs, or a comment. Most compounds without a hit are left out; they make up all but 6.3% or so of the library. The call rests on the fitted dose curve; in most records, active means well fitted curve in the direction sought with a large enough effect; inconclusive means small, poorly fitted or top-dose-only effect, or another doubt; inactive means no such curve, though single readings can be large; an effect the other way counts as inactive or inconclusive. Potency means the concentration at half of the fitted maximal effect.

SMILES	HepG2 viability	ATXN viability	TGFb SMAD3 inh	ATXN2 expr inh	RORg inh	VP16 counter
CNc1ccncc1S(=O)(=O)NC	8%	i	4%	8%	5%	-19%
Cc1cccc(-n2c(-c3ccco3)n[nH]c2=S)c1	21%	i	3%	-1%	11µM*	?
CN(N=O)c1ccc(/C=C/c2ccnc3ccccc23)cc1	-29%	/	-5%	/	/	/
O=C(CCc1ccccc1)NNC(=O)CCc1ccccc1	-15%	i	0%	/	-6%	-12%
Cc1ccc(CC(=O)NNC(=O)c2ccncc2)cc1C	-46%	i	-6%	-10%	/	/
COc1ccc(N(C(=O)c2cc(OC)c(OC)c(OC)c2)S(=O)(=O)c2ccc(C)cc2)cc1	-40%	i	3%	-13%	/	/
Cc1ccc(NC2=C(Cl)C(=O)OC2OC(C)C)cc1 (configuration not stated)	-11%	i	5%	/	-1%	-9%
CC(C)(C)OC(=O)[C@H](Cc1ccccc1)NC(=O)c1nc[nH]c1C(=O)NC1CCNCC1	0%	i	?	-10%	/	/
O=C(CCn1cnc2ccccc21)N/N=C/c1ccccc1O	-34%	i	-13%	?	0.45µM*	0.63µM*
CCC(C(=O)NCCc1ccc(S(N)(=O)=O)cc1)c1ccccc1 (configuration not stated)	-56%	i	0%	7%	/	/
O=C(NC(NC(=S)Nc1ccc(Cl)c(Cl)c1)C(Cl)(Cl)Cl)c1ccco1 (configuration not stated)	-43%	i	?	?	-43%	?
CCOc1ccc(/C=C2\SC(=S)N(NS(=O)(=O)c3ccccc3)C2=O)cc1OC	-28%	i	-15%	/	4%	-18%
NC(=S)Nc1ccc2cc[nH]c2c1	2%	i	-5%	-21%[11.3 µM]	5%	0%
CC(c1ccccc1)n1c(-c2ccc(C(C)(C)C)cc2)n[nH]c1=S (configuration not stated)	-14%	i	?	-15%	7.1µM*	7.1µM*
C[C@H](c1ccc(F)cc1CCCC(=O)O)N(c1cc(F)ccc1F)S(=O)(=O)c1ccc(Cl)cc1	/	/	/	17%	/	/
Cc1ccc(-n2c(C)cc(C(=S)N3CCOCC3)c2C)cc1C	-12%	i	-28%	-19%	14µM*	-28%
CCN(CC)c1ccc(/C=C/c2ccc3ccccc3n2)cc1	3.2µM*	/	2.5µM*	/	/	/
CCCCCC(=O)/C=C/[C@H]1[C@H](O)CC(=O)[C@@H]1C/C=C\CCCC(=O)O	/	/	/	/	?	-7%
Cc1cccc(-n2cc(CN3CCN(c4ccccn4)CC3)c(-c3cccc(F)c3)n2)c1	-5%	i	-13%	1%	3%	6%
COC(=O)CC(NC(=O)c1ccc(C)cc1)c1ccccc1 (configuration not stated)	3%	i	0%	2%	8.9µM*	-30%
O=C1CC(C2CCCO2)C(=O)N1c1ccc(Cl)c(Cl)c1 (configuration not stated)	2%	i	5%	0%	?	11µM*
CC1CCCCN1C(=O)COC(=O)c1ccc(S(C)(=O)=O)c([N+](=O)[O-])c1 (configuration not stated)	7.9µM*	/	?	/	/	/
O=C(CCl)Nc1cccc(S(=O)(=O)NC2=NCCCCC2)c1	11µM*	/	?	/	/	/
O=C1NC(=S)N/C1=C\c1cccnc1	-15%	i	?	/	2µM*	?
Cn1c(C(C#N)C(=O)Cc2cccc3ccccc23)nc2ccccc21 (configuration not stated)	-11%	i	3%	-10%	0.79µM*	?
SMILES	HepG2 viability	ATXN viability	TGFb SMAD3 inh	ATXN2 expr inh	RORg inh	VP16 counter
N#CCCNS(=O)(=O)c1ccc(C(=O)OCCCOC(=O)c2ccc(S(=O)(=O)NCCC#N)cc2)cc1	-8%	i	-13%	-3%	11µM*	18µM*
Cc1cc(NC(=O)n2ncc3c(C)cccc32)ccc1Br	3%	i	8%	52%	/	/
CC(C)(C)c1ccc(C(=O)NNC(=O)C2CCCCC2)cc1	-2%	i	8%	36%	19%	0%
Cn1nc([N+](=O)[O-])nc1Sc1cccc2cccnc12	-3%	/	?	/	11µM*	18µM*
COc1ccc(NC(=O)/C(Cl)=C(/Cl)S(=O)(=O)Cc2ccccc2)cn1	6.3µM*	14µM*	?	13µM*	?	3.2µM*
Cc1ncc2c(c1CNS(=O)(=O)N(C)C)CCN(C(=O)/C=C/c1cccc(F)c1)C2	/	i	/	/	/	/
CN(c1ccccc1)S(=O)(=O)c1ccc(C(=O)Nc2nnc(-c3ccco3)o2)cc1	-9%	i	-20%	?	0.71µM*	1.1µM*
CCOc1ccccc1NC(=S)N(CCCN1CCOCC1)Cc1cn(C)c2ccccc12	-5%	i	0%	-31%	11µM*	?
COc1ccc(NC(C)=O)cc1NC(C)c1nc2sc(C)c(C)c2c(=O)[nH]1 (configuration not stated)	-2%	i	12%	-8%	10µM*	-3%
CC(/C=C/C=C/c1ccccc1)=N\NC(=O)c1cccnc1	16%	/	15%	-12%	2.8µM*	3.2µM*
Cc1cc(C(=O)Nc2ccncc2)c2ccccc2n1	3%	i	7%	2%	41%	-8%
Cc1ccn(CC(=O)N/N=C/c2cc([N+](=O)[O-])ccc2O)n1	5%	i	18%	-23%	?	8.9µM*
COc1ccc(CCNc2ncnc3nc[nH]c23)cc1	-5%	/	5%	/	/	/
CCCn1c(NC(=O)c2ccccc2Br)nc2ccccc21	-46%	i	?	-21%	0.35µM*	2.8µM*
O=C(O)/C=C1\NC(=O)c2ccccc21	5%	i	?	-4%	-16%	-6%
Cc1ccc(C(=O)NC(=S)NNC(=O)c2ccc([N+](=O)[O-])cc2)cc1	-16%	i	-21%	-20%	?	11µM*
COCn1c2ccccc2c2nnc(C(C)=O)nc21	/	/	/	/	1%[10 µM]	-14%[10 µM]
O=C(CCC(=O)Nc1ccc(F)cc1)N/N=C/c1ccccc1O	-31%	i	-12%	6%[11.3 µM]	14µM*	-24%
Cc1onc(-c2ccccc2)c1-c1n[nH]c(=S)n1-c1ccccc1	-2%	i	0%	0%	/	/
COc1cc(C2C(c3ccccc3)C(c3cc(OC)cc(=O)o3)C2c2ccccc2)oc(=O)c1 (configuration not stated)	-20%	i	18%	-22%	/	/
O=C(N/N=C/c1cccn1-c1ccccc1)c1ccncc1	-7%	i	-3%	-17%	3.5µM*	20µM*
